This is an account of results in PubChem BioAssay (Tox21).

Values joined by “and” are separate entries in the source; they are usually repeats but may differ in a detail not shown here. Identical values can stand only once. Results filed as inconclusive are left out. A number with no mark means an inactive call. Active and inactive are the calls of the source. The call rests on the fitted dose curve.
On the % scale 0 is the no-effect control and ±100 the full control effect; potency means the concentration at half of the fitted maximal effect.

The test is described as follows: qHTS assay for small molecule agonists of the p53 signaling pathway (AID 651631). Further: nearly all actives have a fitted effect of over 15% in size. The settings on record: HCT-116 p53RE-bla reporter, beta-lactamase FRET ratio, 16 h; series mostly up to 73.3 µM; activation: at the top concentration. An excerpt: U.S. Tox21 Program National Center for Advancing Translational Sciences [NCATS] NIH Chemical Genomics Center [NCGC] U.S. Environmental Protection Agency [EPA] National Institutes of Environmental Health Sciences [NIEHS] National Toxicology Program [NTP] U.S. Food and Drug Administration [FDA] Tox21 Assay Overview: p53, a tumor suppressor protein, is activated following cellular insult, including DNA damage and other cellular stresses. The activation of p53 regulates cell fate by inducing DNA repair, cell cycle arrest, apoptosis, or cellular senescence. The activation of p53, therefore, is a good indicator of DNA damage and other cellular stresses. The CellSensor p53RE-bla HCT-116 cell line (Invitrogen) contains a stably integrated beta-lactamase reporter gene under control of the p53 response elements. The activation of the reporter gene under culture conditions can be detected by fluorescence intensity. This cell line was used to screen the Tox21 compound library in a 1536-well plate format and to identify agonists that activate the p53 signaling pathway.
Tox21 Assay Protocol Summary: The p53RE-bla cells were dispensed at 4,000 cells/5 ul/well in 1536-well black wall/clear bottom plates using a Multidrop dispenser. After the assay plates were incubated at a 37 C/5% CO2 incubator for 5 hours, 23 nL of compounds dissolved in DMSO, positive controls or DMSO only was transferred to the assay plate by a pin tool. The plates were incubated at 37 C for 16 hours. After 1 uL of LiveBLAzerTM B/G FRET substrate was added using a Flying Reagent Dispenser, the plates were incubated at room temperature for 2 hours, and fluorescence intensity was measured by an Envision plate reader.
(In qHTS, concentration-response curves come from the screen itself.)
Take `C[n+]1c2cc(N)ccc2cc2ccc(N)cc21` (tested in a mixture with another compound): the Potency is 7.5 µM (active).

`CCOC(=O)C1=C(C)NC(C)=C(C(=O)OCC)C1c1ccccc1/C=C/C(=O)OC(C)(C)C`: the Potency was 29.8 µM (active).

In the case of `CNC(=O)c1cc(Oc2ccc(NC(=O)Nc3ccc(Cl)c(C(F)(F)F)c3)cc2)ccn1`, the Potency is 5.96 µM (active).

Consider `O=C1OC(OC(=O)c2cccnc2Nc2cccc(C(F)(F)F)c2)c2ccccc21` (stereo not given), for which the “activation” value was -3.31%.

Consider `N[C@@H](CSSC[C@H](N)C(=O)O)C(=O)O`, for which the “activation” value is 2.18%.

On to `CC(C)c1cccc(C(C)C)c1N1C(=O)c2ccc(O)cc2C1=O`, for which the Potency is 1.54 µM (active).

As for `C1CC(COCC2CO2)CCC1COCC1CO1` (stereo not given), the “activation” value is 7.22%.

Turning to `CCCC(CC)CCCCCCCN` (stereo not given), the “activation” value was -2.92% [at 95.1 µM].

For `CC(C)(c1cc(Br)c(O)c(Br)c1)c1cc(Br)c(O)c(Br)c1`, the Potency was 48.4 µM (active) and 41 µM (active).

For the compound `Cc1cn[nH]c1`, the “activation” value was -1.93%.

Consider `CCCCCCCCCCCCOC(=O)c1cc(O)c(O)c(O)c1`, for which the Potency is 68.3 µM (active) and 61.1 µM (active).

With `CCC(C)(C)c1cc(O)c(C(C)(C)CC)cc1O`, the Potency was 54.5 µM (active).

For the compound `CN(C)CCCN1c2ccccc2Sc2ccc(C(F)(F)F)cc21`, the Potency is 11.9 µM (active).

With `O=C(Nc1ccc(Cl)cc1)Nc1ccc(Cl)c(C(F)(F)F)c1`, the Potency is 16.8 µM (active).

In the case of `C=CCCCCCCC=C`, the “activation” value was -2.87%.

Regarding `C=C(C)C(=O)OCCC[Si](Cl)(Cl)Cl`, the “activation” value was -4.68% [at 95.1 µM].

Regarding `Clc1ccc(C(c2ccccc2Cl)C(Cl)Cl)cc1` (stereo not given), the Potency is 68.6 µM (active).

As for `[O]=[Zr]`, the “activation” value was -5.57%.

For `Cn1cnc2ncnc(N)c21`, the “activation” value is -4.18%.

On to `COc1cc(C=C2CCC/C(=C\c3ccc(O)c(OC)c3)C2=O)ccc1O`, for which the Potency was 11.9 µM (active).

With `O=C(O)CC(=O)O`, the “activation” value is -1.88%.

As to `S=P(N1CC1)(N1CC1)N1CC1`, the Potency is 14.4 µM (active).

Turning to `CCCCOC(=O)C(C)CC` (stereo not given), the “activation” value is -3.23%.

For `Cc1c(C(=O)O)cccc1[N+](=O)[O-]`, the “activation” value is -2.15% [at 95.1 µM].

Turning to `CCc1cccc(C)c1`, the “activation” value was -6.22% [at 95.1 µM].

For `C=CC(C)(CCC=C(C)C)OC(=O)/C=C/c1ccccc1` (stereo not given), the “activation” value is -3.1%.

Turning to `O=C(O)c1cccc(Cl)n1`, the “activation” value was -1.7%.

For `CC(C)=C1CC[C@@H](C)CC1=O`, the “activation” value was 0.467%.

Consider `C(=C/c1ccccc1)/c1ccccc1`, for which the “activation” value was 2.2% [at 95.1 µM].

For the compound `CCN=c1cc2oc3cc(NCC)c(C)cc3c(-c3ccccc3C(=O)OCC)c-2cc1C`, the Potency is 48.4 µM (active).

Turning to `CCOC(=O)N1CCC(=C2c3ccc(Cl)cc3CCc3cccnc32)CC1`, the Potency is 23.7 µM (active) and 61.1 µM (active).

Turning to `ClC/C=C\CCl`, the “activation” value was -1.65% [at 95.1 µM].

Take `O=C(Nc1ccc(Cl)c(Cl)c1)c1cc(Cl)cc(Cl)c1O`: the Potency is 3.06 µM (active).

On to `Cc1cccc(Br)c1`, for which the “activation” value was -3.33% [at 95.1 µM].

Regarding `CCN(CC)CCNc1ccc(CO)c2sc3ccccc3c(=O)c12`, the Potency is 5.96 µM (active).

For `CCCCCCCCCCOCC(O)CN` (stereo not given), the Potency was 33.5 µM (active).

On to `COC(=O)NCCC[Si](OC)(OC)OC`, for which the “activation” value was -2.15%.

With `C/C=C/C(=O)Oc1c(CCCCCC(C)C)cc([N+](=O)[O-])cc1[N+](=O)[O-]`, the Potency was 0.864 µM (active).

Turning to `CC(=O)Oc1ccc(C2(c3ccc(OC(C)=O)cc3)Oc3ccccc3NC2=O)cc1`, the Potency is 2.37 µM (active).

Regarding `CC1=C(/C=C/C(C)=C/C=C/C(C)=C/C(=O)Nc2ccc(O)cc2)C(C)(C)CCC1`, the Potency is 29.8 µM (active).
